Assay outcomes deposited in PubChem by National Center for Advancing Translational Sciences (NCATS).
DT40 TDP1 no CPT – qHTS for Inhibitors of human tyrosyl-DNA phosphodiesterase 1 (TDP1): qHTS in cells in absence of CPT; DT40 Tdp1-/- hTDP1 cells, no CPT, ATP luminescence, 48 h; Potency, µM (highest dose often 46.2 µM), without a hit: top-dose activity change, negative = growth inhibition, usual class: inhibitors; 15% of 420,000 active; AID 686978, 2013; also: potency is read from the fitted curve at half-maximal effect; % is scaled to controls: 0 for no effect and ±100 for the full control effect; nearly all actives have a fitted effect of over 55% in size
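No-CPT arm: Tdp1-/-;hTDP1 DT40 cells (400/well) plus compounds, incubated ≥48 hr at 37 °C. Readout CellTiter-Glo luminescence.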
TDP1 cell CPT – DT40-hTDP1 cell growth loss with CPT. chicken DT40 Tdp1-/-;hTDP1 cells + 20 nM CPT, ATP luminescence, 48 h. 12% of 420,000 active. Potency, µM (titrated, usually from 46.2 µM), inactives show at the highest dose activity change, negative = growth inhibition, hits mostly inhibitors; also: potency is read from the fitted curve at half-maximal effect; % is scaled to controls: 0 for no effect and ±100 for the full control effect; nearly all actives have a fitted effect of over 55% in size
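Chicken DT40 Tdp1-/- cells stably complemented with human TDP1 were seeded at 400 cells/well in medium containing 20 nM camptothecin, exposed to pin-transferred compounds, and grown at 37 °C for at least 48 hr. Viability was read as ATP luminescence.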
TGFb SMAD3 inh – inhibitors of TGF-b signaling. Potency, µM (titrated, usually from 46.1 µM), for the others: at the top dose activity, negative = inhibition, most hits filed as inhibitors. AID 588855. HepG2 CAGA-GFP TGF-b/SMAD3 reporter, GFP fluorescence, 18 h; TGF-beta stimulated, 500 pg/mL final. 1.2% of 410,000 active; also: potency is read from the fitted curve at half-maximal effect; % is scaled to controls: 0 for no effect and ±100 for the full control effect; nearly all actives have a fitted effect of over 65% in size
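GFP signal (ex488/em500-530) from TGF-beta-stimulated HEPG2 CAGA-GFP cells, 500 pg/mL final, 18 h at 37 degrees C in DMEM plus 1% FBS, normalized to unstimulated and DMSO-stimulated controls.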
IL1B secr inh – inhibitors of inflammasome signaling (IL-1 beta secretion); THP-1 LPS/ATP IL-1B secretion, AlphaLISA, 16 h; stronger effect = lower value; activity change, % at 57.5 µM; 4.7% of 360,000 active; AID 743279; in the data active = activity change below about -50%; inconclusive = mostly about -30% to -49%; also: % is scaled to controls: 0 for no effect and ±100 for the full control effect
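THP-1 cells pretreated 1 hr with compounds (up to 57.5 uM final), then stimulated with LPS (250 ng/mL final) plus ATP (1.25 mM final); secreted IL-1B measured by AlphaLISA after 16 hr, decreased signal indicating inhibition.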
ASM inhibitor – blocks human secretory acid sphingomyelinase; P17405; placental ASM, HMU-PC fluorogenic substrate, 60 min; Potency, µM (top dose mostly 57.5 µM), for the others: at the highest dose activity change, negative = inhibition, usual class: inhibitors; 0.006% of 340,000 active; AID 504937; also: potency is read from the fitted curve at half-maximal effect
Target sequence (P17405 47-631 limits assumed): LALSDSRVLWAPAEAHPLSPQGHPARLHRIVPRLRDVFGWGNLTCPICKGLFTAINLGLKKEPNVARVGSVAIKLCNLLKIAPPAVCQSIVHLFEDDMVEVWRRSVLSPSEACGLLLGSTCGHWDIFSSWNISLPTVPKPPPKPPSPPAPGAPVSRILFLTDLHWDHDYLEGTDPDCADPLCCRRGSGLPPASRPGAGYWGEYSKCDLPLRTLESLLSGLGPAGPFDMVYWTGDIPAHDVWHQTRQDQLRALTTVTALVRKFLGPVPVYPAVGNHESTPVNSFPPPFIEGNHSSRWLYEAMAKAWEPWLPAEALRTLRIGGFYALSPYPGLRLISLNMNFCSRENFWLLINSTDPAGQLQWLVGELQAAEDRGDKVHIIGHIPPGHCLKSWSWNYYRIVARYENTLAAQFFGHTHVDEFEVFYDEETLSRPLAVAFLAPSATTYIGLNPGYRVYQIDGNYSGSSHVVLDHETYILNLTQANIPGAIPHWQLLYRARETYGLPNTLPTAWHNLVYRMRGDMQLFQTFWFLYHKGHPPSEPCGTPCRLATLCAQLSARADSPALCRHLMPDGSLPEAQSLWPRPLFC
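Fluorescence read-out (Ex 386 nm, Em 447 nm) after stopping the reaction at pH 10. Enzyme: ASM from human placenta; substrate HMU-PC0, 9 uM final; 60 min, 37 °C. Compound preincubation 10 min, ambient temperature.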
HepG2 viability – kills HepG2 cells in TGF-b inhibitor counter-screen; HepG2 CAGA-GFP viability, ATP luminescence, 18 h; Potency, µM (series often up to 46.1 µM), inactives show at the top dose activity change, negative = cytotoxicity, most hits filed as cytotoxic; 0.76% of 410,000 active; AID 588856; also: potency is read from the fitted curve at half-maximal effect
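CellTiter-Glo luminescence gave cytotoxicity after 18 hours at 37 degrees C. The cells were HepG2 CAGA-GFP in 1% FBS DMEM, stimulated with 500 pg/mL TGF-beta after compound addition. %Activity was normalised to no-cell wells (complete cell-killing) and DMSO (no toxicity), and curves were fitted and classified.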
An asterisk follows results filed as active; i = inactive; ? = inconclusive; · = no result shown; ! = not confirmed by another sample. Rows were chosen to be rich in hits. Some 19% of all compounds tested hit in one or more screens of this group. Unless noted, calls follow the shape of the dose curve; as a rule, active = well fitted curve in the direction sought with a large enough effect; inconclusive = small, poorly fitted or top-dose-only effect, or another doubt; inactive = no such curve, though single readings can be large; an effect the other way counts as inactive or inconclusive.

SMILES | DT40 TDP1 no CPT | TDP1 cell CPT | TGFb SMAD3 inh | IL1B secr inh | ASM inhibitor | HepG2 viability
CCCOP(=O)(c1ccccc1)c1ccccc1 | ? | 21µM* | 1% | 14 | 3% | 6%
O=C(C1CCN(S(=O)(=O)Cc2ccccc2)CC1)N1CCN(c2ncccn2)CC1 | -14% | -12% | -5% | 9 | 9% | -14%
CCn1cc(C(=O)NCCCO)c(=O)c2cc(F)c(N3CCN(C)CC3)cc21 | -20% | -28% | -10% | 3 | 4% | 4%
Brc1ccc(OCc2nc(-c3ccccn3)n[nH]2)cc1 | 15µM* | ? | -19% | -13 | 3% | -23%
CCOC(=O)N1CCc2c(sc(NC(=O)CCS(=O)(=O)c3ccccc3)c2C(N)=O)C1 | ? | ? | -17% | -10 | -4% | -32%
O=c1cc(C(F)(F)F)[nH]c2ccccc12 | 21µM* | ? | -15% | 0 | -1% | -25%
CCOC(=O)C1=C(C)NC2=C(C(=O)CCC2)C1c1cn(Cc2ccc(Cl)cc2Cl)nc1-c1ccccc1 (stereo unspecified) | 21µM* | 16µM* | ? | ? | i | 3%
COCC(C)N1CCC(Oc2cccc(C(=O)NCCc3ccccc3)c2)CC1 (stereo unspecified) | -9% | -19% | 10% | 4 | 2% | -17%
O=c1ccnc(Nc2ccc([N+](=O)[O-])cc2)[nH]1 | ? | ? | 0% | 34 | -2% | -12%
O=C(COc1ccccc1C(=O)Nc1cccnc1)Nc1ccc(Br)cc1 | ? | ? | 3% | · | · | 4%
CC(C)CN1CCC(=O)N(CCSc2ccccc2)CC1 | ? | 0% | -2% | 10 | 0% | 6%
COc1ccc2nc(C)cc(Nc3ccc(N4CCOCC4)cc3)c2c1 | 21µM* | ? | ? | · | -8% | -48%
NC(=O)CCC(C(=O)O)N1C(=O)c2ccc(O)cc2C1=O (stereo unspecified) | -10% | 22% | 2% | 10 | -5% | 11%
CCN(CC)S(=O)(=O)c1cc(NC(=O)c2ccc(Br)s2)ccc1C | 16µM* | ? | -27% | 0 | -5% | -11%
COc1cc(CNc2ccc(N3CCCC3)cc2)cc(Cl)c1OC | 2.6µM* | 2.3µM* | ? | ? | 118% | -16%
CSCCC(c1nc2ccccc2[nH]1)n1c(=O)c(-c2ccco2)nc2ccccc21 (stereo unspecified) | 23µM* | 12µM* | · | ? | · | ·
Cc1ccc(NC(=O)c2sc3nc4c(c(-c5ccco5)c3c2N)CCC4)cc1 | ? | ? | 38% | 8 | -7% | -42%
CCN1C(=O)c2ccccc2S(=O)(=O)c2ccc(C(=O)NCCOC)cc21 | -12% | -2% | -4% | 4 | -2% | -23%
CC(C)n1c(SCC(=O)c2ccc(F)cc2)nc2c(sc3ccccc32)c1=O | 6% | 8% | 18% | · | · | 7%
COc1ccc(F)cc1C(=O)C1CCCN(Cc2cccn2-c2cccnc2)C1 (stereo unspecified) | 21µM* | ? | ? | 12 | 1% | -30%
Cc1csc2nc(CCNS(=O)(=O)c3ccc(F)cc3)cn12 | 1% | -11% | -12% | · | · | 0%
COc1ccccc1CC(=O)NNC(=O)CN(C)S(=O)(=O)c1ccc(Cl)cc1 | -23% | -9% | -5% | 15 | 3% | 5%
COc1ccc(C(=O)NCCc2ccccn2)cc1S(=O)(=O)Nc1ccc(Br)cc1 | -4% | -17% | 1% | -6 | -2% | -16%
CC(C)(C)OC(=O)N1CCC(NC(=O)c2nc[nH]c2C(=O)NCc2ccccc2)CC1 | 23µM* | ? | ? | -2 | 8% | -17%
CCOC(=O)C1CCN(C(=O)COc2ccc(S(=O)(=O)N3CCOCC3)cc2C)CC1 | -14% | -20% | -5% | 8 | -2% | -13%
SMILES | DT40 TDP1 no CPT | TDP1 cell CPT | TGFb SMAD3 inh | IL1B secr inh | ASM inhibitor | HepG2 viability
COc1ccc2[nH]cc(CCNc3cc(-c4cccnc4)ncn3)c2c1 | -25% | ? | · | · | · | ·
COc1ccc(N(CC(=O)N2CCN(c3ccccc3)CC2)S(=O)(=O)c2c(C)noc2C)cc1 | ? | ? | 2% | -14 | 3% | -10%
CC(CC(=O)Nc1ccc2c(c1)c(=O)n(C)n2-c1ccccc1)c1ccccc1 (stereo unspecified) | 5.2µM* | 5.2µM* | -1% | 73 | · | 2%
CC1CCCC(C)N1CC(O)Cn1c2ccccc2c2ccccc21 (stereo unspecified) | 2.6µM* | 1.8µM* | 7% | -8 | -1% | 0%
c1ccc(C[C@H]2CNCCN2CCCCC2CCCCC2)cc1 | ? | ? | ? | -80* | 0% | -105%
Cc1ccn2c(Nc3ccccc3C)c(-c3ccccc3)nc2c1 | ? | 21µM* | -3% | · | · | 13µM*
O/N=C/c1cccc[n+]1CCCCCC[n+]1ccccc1/C=N/O | 14% | 4% | 10% | -6 | 1% | 0%
C[N+]1(CC(=O)c2ccc(I)cc2)CCOCC1 | -4% | -19% | -3% | · | · | 3%
N#Cc1cccc(-c2cncnc2NCCc2cnc[nH]2)c1 | -25% | -12% | · | · | · | ·
Cc1ccc(O)c(NC(=O)c2nc3nc(C)cc(C(F)F)n3n2)c1 | ? | -7% | 5% | · | · | 10%
O=C(CCSCc1ccccc1Cl)N1CCN(c2cccc(Cl)c2)CC1 | ? | ? | ? | -16 | -15% | -27%
CCOc1ccc(S(=O)(=O)NCCC(=O)N2CC=C(c3ccccc3)CC2)cc1 | 12µM* | ? | ? | -11 | -7% | -7%
CCc1cccc(NC(=S)Nc2cccc3ccccc23)c1 | -18% | -24% | ? | 23 | -1% | -24%
C=C(C)c1cccc(C(C)(C)NC(=O)Nc2ccc(C)cn2)c1 | 18µM* | 18µM* | ? | -6 | -9% | -4%
CC(=O)Nc1ccc(-c2ccnc3c2CC(C(=O)Nc2cccc(Oc4ccccc4)c2)O3)cc1 (stereo unspecified) | 21µM* | ? | -23% | ? | · | -14%
